This passage reports outcome and AC50 results from PubChem BioAssay (EPA / NIEHS).

SMILES strings stand for the structures. Values joined by “and” are separate entries in the source; they are usually repeats but may differ in a detail not shown here. Equal entries are not always repeated. Records with an inconclusive call do not appear. Active and inactive are the calls of the source. The calls were made as follows, unless noted: active = hit-call score of the fitted dose curve at least 0.9, where 1 is the maximum; inactive = score below 0.9.

Read-out in test [1]: Collagen I, COL1A1 (gene 1277)
Description: BSK_MyoF_CollagenI: BioMAP Diversity Plus: MyoF Assay for Collagen I Biomarker Activity (AID 2284238). Particulars: primary human lung fibroblasts. The method in brief:
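Measured by ELISA: Collagen I from human lung fibroblasts 24 h after compound addition, analysed for signal gain with DMSO as baseline; overt toxicity read from SRB staining of parallel cultures at the same time.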

Read-out in test [2]: Collagen III, COL3A1 (gene 1281)
Description: BSK_MyoF_CollagenIII: BioMAP Diversity Plus: MyoF Assay for Collagen III Biomarker Activity (AID 2284239). Conditions: primary human lung fibroblasts. Summed up: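 Multiplexed cell assay in lung fibroblasts, harvested at 24 h post-dose. Collagen III detected by ELISA, with positive-direction fitting relative to DMSO vehicle.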

Read-out in test [3]: Interleukin 17F (IL17F), IL17F (gene 112744)
Description: BSK_BT_xIL17F: BioMAP Diversity Plus: BT Assay for Interleukin 17F (IL17F) Biomarker Activity (AID 2284243). Particulars: primary human B cells with PBMC. The method in brief:
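Luminex readout of IL-17F secretion, 24 h; cells: human B cells with PBMC; positive-direction analysis, DMSO control.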

Read-out in test [4]: Actin alpha 1 (ACTA1), ACTA1 (gene 58)
Description: BSK_MyoF_ACTA1: BioMAP Diversity Plus: MyoF Assay for Actin alpha 1 (ACTA1) Biomarker Activity (AID 2284244). Particulars: primary human lung fibroblasts. Summed up: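 Human lung fibroblasts (MyoF system) dosed with test chemical for 24 h; α-SMA measured by ELISA. Gain of signal fitted relative to DMSO negative control as baseline.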

Read-out in test [5]: Interleukin 2 (IL2), IL2 (gene 3558)
Description: BSK_BT_xIL2: BioMAP Diversity Plus: BT Assay for Interleukin 2 (IL2) Biomarker Activity (AID 2284245). Conditions: primary human B cells with PBMC. Summed up: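 Human B cells co-cultured with PBMC, exposed to test chemical for 24 h. Secreted IL-2 quantified by Luminex xMAP bead immunoassay; activity fitted in the positive direction relative to DMSO vehicle baseline.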

Read-out in test [6]: Collagen IV, COL4A1 (gene 1282)
Description: BSK_MyoF_CollagenIV: BioMAP Diversity Plus: MyoF Assay for Collagen IV Biomarker Activity (AID 2284247). Particulars: primary human lung fibroblasts. Summed up: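 Primary human lung fibroblasts were exposed to test chemicals and sampled 24 h after dosing. Collagen IV levels were measured by ELISA and fitted in the positive direction against DMSO as negative control and baseline.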

The nature of test [7]: TAMU_PeakParms_SingleDonor1434_QT: Texas A&M University (TAMU) 1.5-hr Human Induced Pluripotent Stem Cell (iPSC)-derived Cardiomyocytes Calcium (Ca+2) Flux Assay for Cardiotoxicity: QT (decay-rise ratio) (AID 2284235; active = hit-call score of the fitted dose curve at least 0.9, where 1 is the maximum). Summed up: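 iPSC-derived cardiomyocytes (single donor 1434) dosed at 0.2, 1, 10, 100 uM final in 0.5% DMSO, 90 min at 37C. Ca2+ flux fluorescence decay/rise ratio; EC05 (5% increase versus DMSO) as POD, excluding beat-arrest and severe-notch data.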

Test [8] can be described thus: CCTE_Mundy_HCI_Cortical_NOG_NeuronCount: CCTE's Neurite Outgrowth Assay in rat cortical cells for Neuron Count, Mundy Lab (AID 2284236; active = hit-call score of the fitted dose curve at least 0.9, where 1 is the maximum;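 also: neurons counted by imaging betaIII-tubulin and Hoechst stained cortical cells; cells exposed to compound for about 48 hours before fixation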). Summed up:
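Read-out: neuron number by high-content imaging of betaIII-tubulin (Alexa Fluor-488) and Hoechst-labelled rat primary cortical cells.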

Test [9] in a line: CCTE_Mundy_HCI_Cortical_NOG_BPCount: CCTE's Neurite Outgrowth Assay in rat cortical cells for Branch Point Count, Mundy Lab (AID 2284237).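 Also: branch points counted about two days after chemical exposure.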 Summed up: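 Measured 50.33 h after dosing, this morphology endpoint uses rat primary cortical cultures labelled for betaIII-tubulin. Branch points are quantified by high-content imaging, with DMSO as negative control and baseline.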
A short description of test [10]: CCTE_Mundy_HCI_hNP1_Casp3_7: CCTE's Caspase-Glo 3/7 Assay in human neuroprogenitor cells for Apoptosis, Mundy Lab (AID 2284240). The method in brief:
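Neuroepithelial-lineage stem cells from WA09 embryonic cells were treated with chemicals after 40–44 h of culture. Twenty-four hours later, caspase-3/7 activation was detected luminescently after a 30 min room-temperature reagent step, with DMSO as baseline.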

Test [11] can be described thus: CCTE_Mundy_HCI_hNP1_CellTiter: CCTE's Cell Titer-Glo 2 Assay in human neuroprogenitor cells for Viability, Mundy Lab (AID 2284241; active = hit-call score of the fitted dose curve at least 0.9, where 1 is the maximum;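 as to AC50: a hit is a drop in ATP luminescence versus DMSO meaning reduced viability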). Summed up: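 Measures ATP content in human neural progenitors derived from WA09 embryonic cells. Read-out at 26.5 hours after dosing, with DMSO serving as the negative control and baseline.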
The nature of test [12]: CCTE_Mundy_HCI_Cortical_Synap_Neur_Matur_NeuronCount: CCTE's Synaptogenesis and Neurite Maturation Assay in rat cortical cells for Neuron Count, Mundy Lab (AID 2284242; active = hit-call score of the fitted dose curve at least 0.9, where 1 is the maximum;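 as to AC50: neuron number from Hoechst nuclei and MAP2 staining by high-content imaging; hits reduce neuron count versus DMSO baseline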). The method in brief:
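Rat primary cortical cells received AraC at DIV 5 to arrest glia, then were dosed with chemicals at DIV 7 through DIV 12. Fixed cells were stained for nuclei, MAP2 and synaptophysin, and neurons were counted by high-content imaging relative to DMSO.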

Read-out in test [13]: Monokine induced gamma interferon (MIG), CXCL9 (gene 4283)
Description: BSK_KF3CT_MIG: BioMAP Diversity Plus: KF3CT Assay for Monokine induced gamma interferon (MIG) Biomarker Activity (AID 2284248). Particulars: primary human keratinocytes with fibroblasts. The method in brief:
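MIG in dosed human skin co-cultures was measured by ELISA at 24 h, relative to DMSO.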

Read-out in test [14]: Vascular cell adhesion molecule 1 (VCAM1), VCAM1 (gene 7412)
Description: BSK_BF4T_VCAM1: BioMAP Diversity Plus: BF4T Assay for Vascular cell adhesion molecule 1 (VCAM1) Biomarker Activity (AID 2284249). Particulars: primary human bronchial epithelial cells with fibroblasts. Summed up:
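Human bronchial epithelial cell and dermal fibroblast co-culture exposed 24 h. VCAM-1 measured by ELISA; parallel SRB total-protein staining for cytotoxicity. Fitted in positive direction relative to DMSO.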

Read-out in test [15]: Collagen I, COL1A1 (gene 1277)
Description: BSK_hDFCGF_CollagenI: BioMAP Diversity Plus: hDFCGF Assay for Collagen I Biomarker Activity (AID 2284250). Particulars: primary human foreskin fibroblasts. The method in brief:
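Primary human foreskin fibroblasts (hDFCGF system) exposed to chemical for 24 h; Collagen I measured by ELISA. Activity fitted in the positive direction relative to DMSO baseline, with SRB total-protein staining in parallel cultures for overt cytotoxicity.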

Read-out in test [16]: Interferon-inducible T-cell alpha chemoattractant (ITAC), CXCL11 (gene 6373)
Description: BSK_hDFCGF_ITAC: BioMAP Diversity Plus: hDFCGF Assay for Interferon-inducible T-cell alpha chemoattractant (ITAC) Biomarker Activity (AID 2284251). Conditions: primary human foreskin fibroblasts. The method in brief: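 ELISA readout of I-TAC after 24 h chemical exposure; human dermal foreskin fibroblast primary cells. Positive-direction fitting vs DMSO baseline. Parallel SRB total-protein staining (0.1% SRB after 10% TCA fixation, 560 nm) flags cytotoxicity.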

Read-out in test [17]: Plasminogen activator inhibitor-1 (PAI1), SERPINE1 (gene 5054)
Description: BSK_KF3CT_PAI1: BioMAP Diversity Plus: KF3CT Assay for Plasminogen activator inhibitor-1 (PAI1) Biomarker Activity (AID 2284252). Conditions: primary human keratinocytes with fibroblasts. The method in brief:
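Human primary keratinocyte/foreskin fibroblast co-culture was dosed with compound and sampled at 24 h. PAI-1 was quantified by ELISA, with activity fitted in the positive direction relative to DMSO vehicle as baseline.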

Read-out in test [18]: Monocyte Chemoattractant Protein-1 (MCP1), CCL2 (gene 6347)
Description: BSK_IMphg_MCP1: BioMAP Diversity Plus: IMphg Assay for Monocyte Chemoattractant Protein-1 (MCP1) Biomarker Activity (AID 2284253). Particulars: primary human endothelial cells with macrophages. The method in brief: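 Human venular endothelial cells co-cultured with macrophages; MCP-1 measured by ELISA 24 hours post-dose and fitted against DMSO. Cytotoxicity monitored by SRB total-protein staining in parallel cultures.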

Read-out in test [19]: Interleukin-8 (IL8), CXCL8 (gene 3576)
Description: BSK_KF3CT_IL8: BioMAP Diversity Plus: KF3CT Assay for Interleukin-8 (IL8) Biomarker Activity (AID 2284254). Particulars: primary human keratinocytes with fibroblasts. Summed up:
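Using parallel SRB-stained cultures to flag overt toxicity, the study quantified IL-8 by ELISA in human keratinocyte–foreskin fibroblast co-cultures 24 h after dosing, with DMSO as negative control and baseline.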

Read-out in test [20]: Macrophage Inflammatory Protein-1 Alpha (MIP1a), CCL3 (gene 6348)
Description: BSK_IMphg_MIP1a: BioMAP Diversity Plus: IMphg Assay for Macrophage Inflammatory Protein-1 Alpha (MIP1a) Biomarker Activity (AID 2284255). Conditions: primary human endothelial cells with macrophages. The method in brief: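 Co-culture of human venular endothelial cells and macrophages exposed to compounds for 24 h; MIP-1a measured by ELISA relative to DMSO. Cytotoxicity assessed in parallel cultures by sulforhodamine B total-protein staining at 560 nm.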

Consider `CCSC(C)CC1CC(=O)C(C(CC)=NOC/C=C/Cl)=C(O)C1` (stereo not given), for which the result in test [1], in test [2], in test [3], in test [4], in test [5] and in [6] was inactive.
For the compound `Oc1cccc2cccnc12`, in test [7], the result was inactive.
Turning to `BrCCBr`, the result in test [1], in [2], in [3], in test [4], in test [5] and in test [6] was inactive.
`CC(C)(C)c1cc(O)ccc1O`: in test [7], the outcome was inactive.
Turning to `CCOP(=S)(OCC)Oc1nc(Cl)c(Cl)cc1Cl`, the AC50 in test [8] was 9.92 µM (active) and 75.5 µM (active); in test [9] it was 29.8 µM (active); in test [10], 7.91 µM (active) and 89.6 µM (active); in test [11], 35.5 µM (active); in test [12], 82.7 µM (active) and 26.6 µM (active).
As for `O=C1C2(Cl)C3(Cl)C4(Cl)C(Cl)(Cl)C5(Cl)C3(Cl)C1(Cl)C5(Cl)C24Cl` (stereo not given), the AC50 in [8] was 15 µM (active); in test [9], 7.19 µM (active); in test [10], 20.1 µM (active); in test [11], 23.5 µM (active). For the same compound, the result in test [12] was inactive.
With `Nc1ncc([N+](=O)[O-])s1`, the outcome in test [1], in test [2], in test [3], in test [4], in [5] and in [6] was inactive.
For the compound `CCCCCCCCC(=O)NCc1ccc(O)c(OC)c1`, the result in test [1], in test [2], in test [3], in [4], in [5] and in test [6] was inactive.
As for `Nc1cccc2ccccc12`, the outcome in test [1], in test [3], in [4], in [5] and in test [6] was inactive. For the same compound, the half-maximal activity concentration (AC50) in [2] was 14.5 µM (active).
On to `O=C(O)C(F)(F)C(F)(F)C(F)(F)C(F)(F)C(F)(F)C(F)(F)F`, for which the outcome in test [1], in test [2], in test [10], in test [11], in [3] and in [4] was inactive. In addition, the outcome in [5], in test [6], in [13], in test [14], in test [15] and in test [16] was inactive. The result in [17], in [18], in test [19] and in [20] was inactive.
Consider `Nc1ccc(-c2ccc(N)c(Cl)c2)cc1Cl`, for which the AC50 in test [1] is 13.7 µM (active); in test [2], 3.17 µM (active); in [3], 20 µM (active); in test [5], 32.4 µM (active). Further, the result in test [4] and in test [6] was inactive.
Take `CC(C)CCCCCCOC(=O)c1ccccc1C(=O)OCCCCCCC(C)C`: the outcome in test [1], in [2], in test [3], in [4], in [5] and in [6] was inactive.
